# Results taken from the supplement of paper PMC12636033.
# ± gives the standard deviation of the averaged measurements. Over roughly 33,000 sequences, “E-score (rank enrichment, -0.5 to 0.5)” has its median near -0.0068; the highest 2% begin near 0.24. Many of the other results were omitted from the sample, so the highest values are more common in it than they were.
# Tested on: muMax20 (Max(13-93) K31hArg/K57hArg, M65Nle)
# Assay: PBM 8-mer E-score (E-score (rank enrichment, -0.5 to 0.5)); higher = stronger preferential binding
# Method: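 Protein binding microarray (universal PBM chip covering all 10-mers in fixed probe flanks) with chemically synthesized human Max(13-93) bHLH-LZ analogs (not full-length Max) bearing noncanonical residues (hArg, Tha, Aib, Nle at 65) and aromatic Cys staples. Read-out per 8-mer (and its reverse complement): E-score (rank-based enrichment, -0.5 to 0.5) and Z-score of median probe intensity.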
row,Sequence,PBM 8-mer E-score
1,AAAACCTA,0.269 ± 0.0045
2,GGGTAATA,0.117 ± 0.078
3,CCGGATAA,-0.0458 ± 0.13
4,AACGCGTA,0.0549 ± 0.11
5,CATTGCGG,-0.148 ± 0.13
6,ACGTTTGC,0.0313 ± 0.0058
7,GATGCTAA,-0.0557 ± 0.067
8,GTAGCTCA,-0.0957 ± 0.0039
9,GATTAATC,-0.0526 ± 0.063
10,TATAAAAA,0.301 ± 0.1
11,ACACACGG,0.00898 ± 0.047
12,TGCATTAA,0.277 ± 0.062
13,GACGATAA,0.0693 ± 0.077
14,AATAAATG,0.278 ± 0.018
15,AAGCTACG,0.0404 ± 0.15
16,CTGAGCAG,-0.139 ± 0.067
17,AATAATGC,0.1872 ± 0.0018
18,GACGCTAA,-0.13 ± 0.072
19,GGGAGGGA,0.0486 ± 0.024
20,AGTATATA,0.277 ± 0.12
21,ATAAAACG,0.194 ± 0.02
22,ACTACACA,0.315 ± 0.053
23,ATATAACC,0.171 ± 0.041
24,CTGTATAA,0.191 ± 0.029
25,ACCATATC,0.0503 ± 0.19

row,Sequence,PBM 8-mer E-score
1,GGAATATA,0.0712 ± 0.077
2,ATGTCACG,0.297 ± 0.063
3,CAAGATAC,0.153 ± 0.0086
4,CTCGTCCA,-0.0336 ± 0.048
5,AATGACAA,0.241 ± 0.033
6,AATCAGCT,0.298 ± 0.065
7,AGATTGCT,-0.0246 ± 0.009
8,AATATAAG,0.207 ± 0.045
9,CGCGCTAA,-0.0154 ± 0.16
10,ATGTTATA,0.193 ± 0.12
11,CTTGAGTC,-0.0129 ± 0.11
12,ATATAATA,0.302 ± 0.0079
13,CATGGTAA,0.297 ± 0.052
14,CTGTAATA,0.175 ± 0.023
15,ACTTCCGC,-0.0937 ± 0.045
16,ATCATGAG,0.111 ± 0.046
17,ATAAACGA,0.229 ± 0.033
18,GTATTAGA,0.213 ± 0.0064
19,ATGTGTTC,-0.0235 ± 0.019
20,ACCCAATA,0.132 ± 0.054
21,ACATACAG,0.242 ± 0.017
22,ATGCAACA,0.211 ± 0.041
23,CATGCATA,0.19 ± 0.13
24,ATTAAAAA,0.0946 ± 0.0066
25,GGAAGTAA,0.207 ± 0.022

row,Sequence,PBM 8-mer E-score
1,AGGATGCG,-0.118 ± 0.034
2,CCCGTGCG,-0.166 ± 0.0035
3,CTGATATA,0.0184 ± 0.051
4,ATTTTCAC,-0.00186 ± 0.074
5,ATGAATTG,0.179 ± 0.062
6,GTTTTACA,0.0874 ± 0.0056
7,GCCCCTAC,0.00167 ± 0.035
8,CATAATCA,0.08 ± 0.021
9,ATTATAAA,0.296 ± 0.053
10,ACCTTGTA,0.238 ± 0.077
11,ATGTAATA,0.2587 ± 0.0011
12,ATTCTAGA,0.0758 ± 0.1
13,AGAATACC,0.142 ± 0.0044
14,CTCTGCTA,-0.193 ± 0.028
15,GGGCGCCC,-0.131 ± 0.0098
16,AACCACGA,0.141 ± 0.09
17,CACGTGCA,0.451 ± 0.049
18,AATATACT,0.215 ± 0.043
19,AACCCGCC,-0.0715 ± 0.029
20,CAATCACG,0.288 ± 0.039
21,AAAGATGT,0.203 ± 0.0026
22,CCAATAAG,-0.0178 ± 0.017
23,CACGTGCC,0.419 ± 0.076
24,CATCTATA,0.278 ± 0.013
25,AGTAGCTC,-0.0686 ± 0.0062

row,Sequence,PBM 8-mer E-score
1,CCATGCTC,0.0121 ± 0.13
2,GAACCTCC,-0.133 ± 0.0052
3,AAAGCTGG,0.0179 ± 0.046
4,CTCTAACC,-0.0244 ± 0.061
5,GATCCCGA,-0.329 ± 0.0063
6,GACGGGGA,-0.043 ± 0.026
7,ACGTGCAC,0.334 ± 0.11
8,ATACAAAG,0.136 ± 0.09
9,ATTTGTCA,0.123 ± 0.0081
10,ACATTGTG,0.144 ± 0.17
11,CCGGTCGC,-0.276 ± 0.027
12,AATTTTCG,0.0133 ± 0.1
13,CAGATCTG,-0.123 ± 0.089
14,CAAAACGA,0.0111 ± 0.00023
15,CCACGCGC,0.03925 ± 0.00016
16,GAAGCTTA,0.129 ± 0.018
17,ATTATACA,0.174 ± 0.083
18,AAAGATAG,0.0409 ± 0.14
19,ATATAACA,0.262 ± 0.032
20,ATAGAATA,0.245 ± 0.029
21,AACAACAA,0.243 ± 0.0063
22,AAAGCGCA,0.0206 ± 0.012
23,CCTCGTTA,-0.00353 ± 0.0057
24,ATTCGCTA,0.0997 ± 0.028
25,GCCAAGAA,0.106 ± 0.011

row,Sequence,PBM 8-mer E-score
1,CCTTTCAC,0.116 ± 0.056
2,ATGCCTCG,0.0473 ± 0.0097
3,AAGATAAG,0.15 ± 0.031
4,AATAAATA,0.245 ± 0.06
5,ATCTTGGC,-0.108 ± 0.011
6,TGTATAAA,0.207 ± 0.0065
7,TACGTGCA,0.155 ± 0.0056
8,TGATATAA,0.211 ± 0.09
9,CACAATAC,0.126 ± 0.028
10,ATTAACAG,0.0428 ± 0.24
11,ATGGGATC,0.0291 ± 0.075
12,GGGGCACA,0.0581 ± 0.01
13,AATACATA,0.255 ± 0.074
14,ATACATCA,0.21 ± 0.061
15,GGGCAAAA,-0.107 ± 0.024
16,CTATCGTC,-0.0258 ± 0.024
17,CCCGCCCG,-0.0341 ± 0.0082
18,GTGTTCTA,0.169 ± 0.024
19,AGTGTGAT,0.125 ± 0.043
20,GAGCCCTA,-0.14 ± 0.018
21,AACAATAT,0.207 ± 0.061
22,ATGTTTAG,0.222 ± 0.12
23,CAACTGCC,0.0721 ± 0.014
24,AAATCACA,0.203 ± 0.026
25,ACACATAA,0.265 ± 0.041

row,Sequence,PBM 8-mer E-score
1,ATAATATG,0.169 ± 0.035
2,GTACTCCA,-0.0757 ± 0.025
3,CGTCTCGC,-0.117 ± 0.017
4,AACGTAAG,-0.0553 ± 0.13
5,GGCCACTA,0.0658 ± 0.077
6,ATCCGCGC,-0.227 ± 0.043
7,AATAGTAA,0.152 ± 0.012
8,AATAATGT,0.258 ± 0.068
9,ACCAGAAC,0.0216 ± 0.026
10,CAGTGCAC,-0.103 ± 0.061
11,ACATAAGA,0.174 ± 0.014
12,CATCGAGC,-0.0831 ± 0.0056
13,GACGGTGC,-0.0722 ± 0.033
14,AGTAAACA,0.202 ± 0.092
15,CACGTGGA,0.459 ± 0.037
16,GCGTCGAC,-0.038 ± 0.027
17,AAGGTTAT,-0.0312 ± 0.054
18,TCATGCAA,0.277 ± 0.021
19,CAGCTAAC,-0.15 ± 0.12
20,CCTTACGC,0.0271 ± 0.0015
21,CCCACGCC,-0.00197 ± 0.078
22,AAGATATC,0.155 ± 0.027
23,GGTGGATA,-0.0515 ± 0.1
24,CAAACAAA,0.185 ± 0.03
25,CTAAAGTC,-0.208 ± 0.11

row,Sequence,PBM 8-mer E-score
1,AAATATTC,0.249 ± 0.0014
2,ACTACAAC,0.268 ± 0.024
3,ATATACAT,0.247 ± 0.032
4,GTGTATAA,0.1625 ± 0.0011
5,ACACTTCT,-0.0487 ± 0.018
6,AGCATGTA,0.228 ± 0.034
7,CGGACAGC,-0.13 ± 0.064
8,TACGTGGA,0.0197 ± 0.044
9,AACGCATA,0.0704 ± 0.12
10,ATCACCTC,0.0702 ± 0.029
11,ATAGAGCA,-0.146 ± 0.024
12,GATAAGCC,-0.111 ± 0.075
13,ATTTAGAC,0.0494 ± 0.067
14,GATAGCGA,-0.086 ± 0.082
15,CATGACAA,0.2087 ± 0.00054
16,GAAGCACC,-0.0676 ± 0.049
17,ACATGGCG,0.175 ± 0.045
18,GACCGTGC,-0.11 ± 0.054
19,CCGTTTGA,-0.202 ± 0.057
20,AATGATAA,0.11 ± 0.021
21,AACATGGA,0.135 ± 0.0038
22,AGCACGCA,0.00177 ± 0.16
23,ACAGAATG,0.088 ± 0.021
24,CCAGTCCA,-0.0788 ± 0.061
25,TAAAAACA,0.171 ± 0.018

row,Sequence,PBM 8-mer E-score
1,TATAGTAA,0.28 ± 0.024
2,GACGCTCC,-0.151 ± 0.072
3,GCGTGGAC,0.0607 ± 0.05
4,ATATATGC,0.0936 ± 0.17
5,AAATAAAT,0.156 ± 0.054
6,AAAAAGCT,0.272 ± 0.099
7,CAAACACA,0.181 ± 0.095
8,CCATGATA,0.0877 ± 0.047
9,ACTTTTGC,0.0617 ± 0.018
10,ACATGGTG,0.241 ± 0.053
11,GATGTGTA,0.17 ± 0.024
12,ATTCTTTC,0.176 ± 0.02
13,GTGTATTA,0.277 ± 0.0053
14,ATGTGTGA,0.192 ± 0.13
15,CAGAGCTA,-0.25 ± 0.013
16,AACGAACG,0.0291 ± 0.073
17,GTAAAACA,0.108 ± 0.0083
18,GATAAAGA,0.195 ± 0.048
19,AAGAAAGA,-0.00904 ± 0.054
20,GCCCTCGA,-0.118 ± 0.0058
21,CGGCGGAA,-0.0106 ± 0.03
22,CATACACG,0.166 ± 0.029
23,CTATACTA,0.081 ± 0.083
24,GCCGACAA,-0.268 ± 0.068
25,CTTATTTC,0.24 ± 0.14

row,Sequence,PBM 8-mer E-score
1,AATGCATA,0.171 ± 0.09
2,AAACCGTC,-0.172 ± 0.074
3,CGATATAC,0.0102 ± 0.0034
4,AATTAATA,0.271 ± 0.013
5,AGAAATAC,0.0602 ± 0.05
6,GATCTTGA,0.101 ± 0.013
7,GAGCCTAA,-0.0774 ± 0.0028
8,ACCCCGTC,-0.138 ± 0.05
9,ATACGTAT,0.308 ± 0.0025
10,CTTAATAC,0.214 ± 0.041
11,GAATAATA,0.165 ± 0.01
12,TAGATACA,0.143 ± 0.12
13,AGGTGTTG,-0.0311 ± 0.062
14,TACTACAA,0.286 ± 0.0027
15,AAAAATAT,0.229 ± 0.035
16,ATATTAGA,0.302 ± 0.026
17,AATCACAT,0.242 ± 0.066
18,ACCATTAA,0.348 ± 0.021
19,ACACATAG,-0.0133 ± 0.049
